Assay results from paper PMC8384837, “Expanding the binding specificity for RNA recognition by a PUF domain”.

target: PUM1 PUF domain R5-RAG (Homo sapiens, UniProt Q14671 828-1176, C1007R;R1008A;Q1011G); experiment: yeast three-hybrid, YBZ-1, SC-Leu-His + 0.5 mM 3-AT, 4 days; settings: tags: N-Gal4 AD-HA kept; label: inside an RPR1-promoter hybrid RNA with tandem MS2 sites; ssRNA
Summary of the method: (§1)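 Pumilio-1 PUF domain libraries, randomized at the three base-contacting residues of each repeat, were co-expressed with matching RNA elements from a centromeric plasmid in strain YBZ-1, which carries a LexA–MS2 coat fusion and a HIS3 reporter. Transformants grew for four days on SC-Leu (input) or on SC-Leu-His + 0.5 mM 3-AT (selection), and the repeat regions were PCR-amplified and Illumina-sequenced. The interaction score is the log change in variant frequency from input to selection. That logarithm is base 2, with a pseudocount of 1 where a variant was absent.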

| Sequence | binding signal |
| --- | --- |
| GGCUAGAACUAGUGGAUCCCCCGGCGCCCGGCGGCUCGAGCCCGGGUAAGUGUCAAUAGUCUGCAUGCCGCCGGGCGCCAUGCCUGCAGGUCGACUCUAGAAAACAUG | 3.6 log2 enrichment (interaction score) |
| GGCUAGAACUAGUGGAUCCCCCGGCGCCCGGCGGCUCGAGCCCGGGUAAGUGUAAAUAGUCUGCAUGCCGCCGGGCGCCAUGCCUGCAGGUCGACUCUAGAAAACAUG | 0.1 log2 enrichment (interaction score) |
| GGCUAGAACUAGUGGAUCCCCCGGCGCCCGGCGGCUCGAGCCCGGGUAAGUGUGAAUAGUCUGCAUGCCGCCGGGCGCCAUGCCUGCAGGUCGACUCUAGAAAACAUG | 0.18 log2 enrichment (interaction score) |
| GGCUAGAACUAGUGGAUCCCCCGGCGCCCGGCGGCUCGAGCCCGGGUAAGUGUUAAUAGUCUGCAUGCCGCCGGGCGCCAUGCCUGCAGGUCGACUCUAGAAAACAUG | 3.37 log2 enrichment (interaction score) |

target: PUM1 PUF domain R5-RRK (Homo sapiens, UniProt Q14671 828-1176, C1007R;Q1011K); experiment: as above; settings: tags: N-Gal4 AD-HA kept; label: inside an RPR1-promoter hybrid RNA with tandem MS2 sites; ssRNA
Summary of the method: as §1

| Sequence | binding signal |
| --- | --- |
| GGCUAGAACUAGUGGAUCCCCCGGCGCCCGGCGGCUCGAGCCCGGGUAAGUGUCAAUAGUCUGCAUGCCGCCGGGCGCCAUGCCUGCAGGUCGACUCUAGAAAACAUG | 4.43 log2 enrichment (interaction score) |
| GGCUAGAACUAGUGGAUCCCCCGGCGCCCGGCGGCUCGAGCCCGGGUAAGUGUAAAUAGUCUGCAUGCCGCCGGGCGCCAUGCCUGCAGGUCGACUCUAGAAAACAUG | 1.82 log2 enrichment (interaction score) |
| GGCUAGAACUAGUGGAUCCCCCGGCGCCCGGCGGCUCGAGCCCGGGUAAGUGUGAAUAGUCUGCAUGCCGCCGGGCGCCAUGCCUGCAGGUCGACUCUAGAAAACAUG | 1.4 log2 enrichment (interaction score) |
| GGCUAGAACUAGUGGAUCCCCCGGCGCCCGGCGGCUCGAGCCCGGGUAAGUGUUAAUAGUCUGCAUGCCGCCGGGCGCCAUGCCUGCAGGUCGACUCUAGAAAACAUG | 4.7 log2 enrichment (interaction score) |

target: PUM1 PUF domain R3-IFG (Homo sapiens, UniProt Q14671 828-1176, C935I;R936F;Q939G); experiment: as above; settings: tags: N-Gal4 AD-HA kept; label: inside an RPR1-promoter hybrid RNA with tandem MS2 sites; ssRNA
Summary of the method: as §1

| Sequence | binding signal |
| --- | --- |
| GGCUAGAACUAGUGGAUCCCCCGGCGCCCGGCGGCUCGAGCCCGGGUAAGUGUAAAUAGUCUGCAUGCCGCCGGGCGCCAUGCCUGCAGGUCGACUCUAGAAAACAUG | 3.21 log2 enrichment (interaction score) |
| GGCUAGAACUAGUGGAUCCCCCGGCGCCCGGCGGCUCGAGCCCGGGUAAGUGUAAUUAGUCUGCAUGCCGCCGGGCGCCAUGCCUGCAGGUCGACUCUAGAAAACAUG | 3.79 log2 enrichment (interaction score) |
| GGCUAGAACUAGUGGAUCCCCCGGCGCCCGGCGGCUCGAGCCCGGGUAAGUGUAAGUAGUCUGCAUGCCGCCGGGCGCCAUGCCUGCAGGUCGACUCUAGAAAACAUG | 5.86 log2 enrichment (interaction score) |
